ELG1 repair inh: blocks ELG1-dependent DNA repair in HEK293T cells; HEK293T ELG1-luciferase reporter, luminescence, 16 h; DNA damage induced by 5-fluorouridine; Potency, µM (doses to about 46.1 µM), actives largely listed as inhibitors; 2.3% of 330,000 active; note: nearly all actives have a fitted effect of over 55% in size
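Cells (2,000 per well) received 5-fluorouridine plus test compound or DMSO and were incubated 16 hr at 37 °C, 5% CO2. Luciferase activity was read by luminescence 30 min after ONE-Glo addition; signal suppression marked inhibition of damage-induced ELG1 function.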
DT40 TDP1 CPT: DT40-hTDP1 cell growth loss with CPT; AID 686979; Potency, µM (series often up to 46.2 µM), actives largely listed as inhibitors; chicken DT40 Tdp1-/-;hTDP1 cells + 20 nM CPT, ATP luminescence, 48 h; 12% of 420,000 active; note: nearly all actives have a fitted effect of over 55% in size
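Cell growth measured by CellTiter-Glo luminescence after a minimum 48 h, 37 C compound exposure with 20 nM CPT in Tdp1-knockout DT40 cells stably expressing hTDP1, seeded 400/well; qHTS titration format.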
DT40 TDP1 no CPT: qHTS for Inhibitors of human tyrosyl-DNA phosphodiesterase 1 (TDP1): qHTS in cells in absence of CPT | DT40 Tdp1-/- hTDP1 cells, no CPT, ATP luminescence, 48 h | Potency, µM (series often up to 46.2 µM), actives largely listed as inhibitors | 15% of 420,000 active | AID 686978, 2013; note: nearly all actives have a fitted effect of over 55% in size
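Chicken DT40 Tdp1-/- cells stably complemented with human TDP1 were seeded at 400 cells/well with DMSO in place of 20 nM camptothecin. After compound pinning, cells grew at least 48 hr at 37 °C; viability read by CellTiter-Glo luminescence.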
Gal4-VP16 FLuc: Gal4-VP16 reporter inhibition counter-screen; Drosophila S2 Gal4-VP16 UAS-luciferase, luminescence, 20 h; Potency, µM (highest dose often 53.6 µM), actives largely listed as inhibitors; 3.5% of 310,000 active; AID 2546;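 note: Gal4-VP16 expression switched on by copper sulfate through the metallothionein promoter; nearly all actives have a fitted effect of over 50% in size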
IL1B secr inh: inflammasome signaling inhibition, IL-1 beta readout. THP-1 LPS/ATP IL-1B secretion, AlphaLISA, 16 h; hits give low values. AID 743279. 4.7% of 360,000 active. activity change, % at 57.5 µM; in the data active = activity change below about -50%; inconclusive = mostly about -30% to -49%
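THP-1 cells pretreated 1 hr with compounds (up to 57.5 uM final), then stimulated with LPS (250 ng/mL final) plus ATP (1.25 mM final); secreted IL-1B measured by AlphaLISA after 16 hr, decreased signal indicating inhibition.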
RORg inh: ROR gamma (mouse) transcription inhibition. 5.4% of 310,000 active. AID 2551. Potency, µM (doses to about 53.6 µM), usual class: inhibitors. Drosophila S2 Gal4-RORgamma UAS-luciferase reporter, 20 h. P51450; note: nearly all actives have a fitted effect of over 60% in size
Target sequence (P51450 whole entry, looked up, the tested form may be a part): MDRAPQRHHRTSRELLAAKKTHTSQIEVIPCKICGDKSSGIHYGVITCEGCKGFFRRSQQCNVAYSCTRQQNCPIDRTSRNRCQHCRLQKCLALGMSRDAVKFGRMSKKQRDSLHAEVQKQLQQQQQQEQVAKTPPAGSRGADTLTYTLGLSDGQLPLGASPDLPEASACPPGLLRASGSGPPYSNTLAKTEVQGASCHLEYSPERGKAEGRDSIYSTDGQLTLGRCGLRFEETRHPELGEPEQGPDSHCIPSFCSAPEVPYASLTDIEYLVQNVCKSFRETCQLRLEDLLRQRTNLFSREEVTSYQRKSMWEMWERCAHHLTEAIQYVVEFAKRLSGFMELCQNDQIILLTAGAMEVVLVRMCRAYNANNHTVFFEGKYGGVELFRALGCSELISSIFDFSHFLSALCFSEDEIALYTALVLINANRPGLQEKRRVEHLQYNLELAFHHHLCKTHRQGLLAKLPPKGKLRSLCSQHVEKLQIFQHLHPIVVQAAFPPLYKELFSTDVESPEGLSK
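Stable Schneider cell line, Gal4 DNA-binding domain fused to ROR gamma, UAS-luciferase. Cmpd 1 hr RT → CuSO4 700 uM final → 20 hr RT → luciferase reagent 10 min → luminescence.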
A number is an active result; [ ] = remark or other dose. Rows were chosen to be rich in hits. Some 21% of all compounds tested hit in one or more screens of this group. Unless noted, calls come from the whole dose curve; as a rule, active = well fitted curve in the direction sought with a large enough effect; inconclusive = small, poorly fitted or top-dose-only effect, or another doubt; inactive = no such curve, though single readings can be large; an effect the other way counts as inactive or inconclusive.

`O=[N+]([O-])c1cc(N=Nc2ccc3ccccc3c2)ccc1O` gave ELG1 repair inh inconclusive, DT40 TDP1 CPT 18µM, DT40 TDP1 no CPT inconclusive, Gal4-VP16 FLuc inactive, IL1B secr inh inactive and RORg inh inactive[1.91 µM].
`COc1ccccc1OCCOCCOc1ccc(C)cc1Br` gave ELG1 repair inh inactive, DT40 TDP1 CPT inconclusive, DT40 TDP1 no CPT inconclusive, Gal4-VP16 FLuc inactive, IL1B secr inh inactive and RORg inh inactive.
For Cc1cc(OCC(=O)Nc2nnc(C3CC3)s2)ccc1Cl the results were DT40 TDP1 CPT inactive, DT40 TDP1 no CPT inconclusive and IL1B secr inh inactive.
Screening Cn1c(=O)c(C(=O)CCl)c(N)n(CC2CC2)c1=O returned ELG1 repair inh inconclusive, DT40 TDP1 CPT 23.1µM, DT40 TDP1 no CPT 18.4µM, Gal4-VP16 FLuc inactive, IL1B secr inh inconclusive and RORg inh inactive.
For COc1ccc(/C=C/C(=O)NC(=S)NNC(=O)Cc2cccs2)cc1OC the results were ELG1 repair inh inactive, DT40 TDP1 CPT 16.4µM, DT40 TDP1 no CPT inconclusive, Gal4-VP16 FLuc inactive, IL1B secr inh inactive and RORg inh inconclusive.
For CCC1C(=O)C(CC)C(c2ccccc2)NC1c1ccccc1 (stereo not drawn) the results were ELG1 repair inh inactive, DT40 TDP1 CPT inactive, DT40 TDP1 no CPT inactive, Gal4-VP16 FLuc inactive, IL1B secr inh inactive and RORg inh 0.282µM.
`CCCn1c(=O)c(C(=O)NNC(=O)c2ccc(Cl)cc2Cl)c(O)c2ccccc21` gave ELG1 repair inh inactive, DT40 TDP1 CPT inconclusive, DT40 TDP1 no CPT inconclusive, Gal4-VP16 FLuc inactive, IL1B secr inh inactive and RORg inh inactive.
For CCCCCCCCC[n+]1cccc2c3ccccc3ccc21 the results were ELG1 repair inh inconclusive, DT40 TDP1 CPT 0.58µM, DT40 TDP1 no CPT 0.46µM, Gal4-VP16 FLuc 2.5µM, IL1B secr inh inactive and RORg inh 8.9µM.
`COc1cccc(-c2nn(-c3ccc(C)cc3)cc2C(=O)NCC2CCCO2)c1` (stereo not drawn) gave ELG1 repair inh inactive, DT40 TDP1 CPT inconclusive, DT40 TDP1 no CPT inconclusive and IL1B secr inh inactive.
For COc1ccc(C(C)=O)cc1CSc1nc(NCc2ccccc2)c2ccccc2n1 the results were DT40 TDP1 CPT inconclusive and DT40 TDP1 no CPT 23.1µM.
`COc1ccc(N2CCN(C(=O)c3ccc(CS(=O)(=O)c4ccccc4C)o3)CC2)cc1` gave ELG1 repair inh inconclusive, DT40 TDP1 CPT inconclusive, DT40 TDP1 no CPT inconclusive, Gal4-VP16 FLuc inactive, IL1B secr inh inactive and RORg inh inactive.
`CC(C)(C)c1ccccc1NC(=O)c1ccc2c(c1)SC1=NS(=O)(=O)CCN12` gave ELG1 repair inh 21µM, DT40 TDP1 CPT 29µM, DT40 TDP1 no CPT inconclusive, Gal4-VP16 FLuc inactive, IL1B secr inh inactive and RORg inh inactive.
CCOC(=O)c1c(-c2ccccc2)nc2ccc(C)cn12 was read as ELG1 repair inh inconclusive, DT40 TDP1 CPT inconclusive, DT40 TDP1 no CPT 16.4µM, Gal4-VP16 FLuc inactive, IL1B secr inh inactive and RORg inh inconclusive.
CC(=O)c1ccc(N2CCN(C(=O)Nc3cccc(F)c3)CC2)cc1 was read as ELG1 repair inh inconclusive, DT40 TDP1 CPT 20.6µM, DT40 TDP1 no CPT inconclusive, Gal4-VP16 FLuc inactive, IL1B secr inh inactive and RORg inh inactive.
Screening O=C(CNC(=O)c1[nH]cnc1C(=O)N[C@@H](Cc1ccccc1)C(=O)OCc1ccccc1)OCc1ccccc1 returned ELG1 repair inh inconclusive, DT40 TDP1 CPT inconclusive, DT40 TDP1 no CPT inconclusive, Gal4-VP16 FLuc inconclusive, IL1B secr inh inactive and RORg inh inconclusive.
C/C(CC(C)(C)c1ccccc1)=N\NS(=O)(=O)c1ccccc1 was read as ELG1 repair inh inactive, DT40 TDP1 CPT inactive, DT40 TDP1 no CPT inactive, Gal4-VP16 FLuc inactive, IL1B secr inh inactive and RORg inh inactive.
For COc1cc([N+](=O)[O-])cc(/C=N/NC(=O)c2cc(-c3ccccc3)nc3ccccc23)c1O the results were ELG1 repair inh inconclusive, DT40 TDP1 CPT 21µM, DT40 TDP1 no CPT 23µM, Gal4-VP16 FLuc 4.5µM, IL1B secr inh inactive and RORg inh 2µM.
`CCOC(=O)c1c(C)nc2sc(C(=O)Nc3ccccc3)c(N)c2c1-c1ccc(OC)cc1` gave ELG1 repair inh inactive, DT40 TDP1 CPT inconclusive, DT40 TDP1 no CPT 15µM, Gal4-VP16 FLuc inactive, IL1B secr inh inactive and RORg inh inactive.
CC(C)c1ccc(OCc2ccc(C(=O)N3CCN(c4ccccn4)CC3)cc2)cc1 was read as ELG1 repair inh inactive, DT40 TDP1 CPT inconclusive, DT40 TDP1 no CPT 20.6µM, Gal4-VP16 FLuc inconclusive, IL1B secr inh inactive and RORg inh inconclusive.
For Cc1c(-c2ccc(/C=N/NC(=O)C(=O)Nc3ccccc3F)o2)cccc1[N+](=O)[O-] the results were ELG1 repair inh inactive, DT40 TDP1 CPT inactive, DT40 TDP1 no CPT inactive, Gal4-VP16 FLuc inactive, IL1B secr inh inactive and RORg inh inactive.
`O=C(CCCN1C(=O)/C(=C\c2ccco2)SC1=S)Nc1ccc(O)cc1C(=O)O` gave ELG1 repair inh inactive, DT40 TDP1 CPT inconclusive, DT40 TDP1 no CPT inconclusive, Gal4-VP16 FLuc 14.1µM, IL1B secr inh inactive and RORg inh 11.2µM.
Cn1c(=O)[nH]c(=O)c2c1nc(N1CCCC1)n2CC(O)COc1ccccc1 (stereo not drawn) was read as ELG1 repair inh inactive, DT40 TDP1 CPT inactive, DT40 TDP1 no CPT inactive, Gal4-VP16 FLuc inactive, IL1B secr inh inactive and RORg inh inactive.
Screening CC(=O)Nc1ccc(N2C(=O)CC(Sc3nc(C)cc(C)n3)C2=O)cc1 (stereo not drawn) returned ELG1 repair inh inactive, DT40 TDP1 CPT inactive, DT40 TDP1 no CPT inactive, Gal4-VP16 FLuc inactive, IL1B secr inh inactive and RORg inh inactive.
For CCC1C(=NO)C(CC)C(c2ccccc2)NC1c1ccccc1 (stereo not drawn) the results were ELG1 repair inh inactive, DT40 TDP1 CPT inconclusive, DT40 TDP1 no CPT inconclusive, Gal4-VP16 FLuc inconclusive, IL1B secr inh -51.2 and RORg inh inconclusive.
`CC(=O)N1CC[C@@H]2CC(=O)CC[C@@H]21` gave Gal4-VP16 FLuc inactive and RORg inh inactive.
For O=C(O)c1cc(O)c2c(c1)[C@H]([C@H]1c3cc(C(=O)O)cc(O)c3C(=O)c3c(O[C@@H]4O[C@H](CO)[C@@H](O)[C@H](O)[C@H]4O)cccc31)c1cccc(O[C@@H]3O[C@H](CO)[C@@H](O)[C@H](O)[C@H]3O)c1C2=O the results were DT40 TDP1 CPT inactive and DT40 TDP1 no CPT inactive.
Cc1cc(C(=O)OCC(=O)Nc2cccnc2Cl)c2ccccc2n1 was read as ELG1 repair inh inactive, DT40 TDP1 CPT inactive, DT40 TDP1 no CPT inactive, Gal4-VP16 FLuc inactive, IL1B secr inh inactive and RORg inh inactive.
Screening Cc1cc(C[n+]2ccsc2N)c2ncccc2c1 returned ELG1 repair inh inactive, DT40 TDP1 CPT inconclusive, DT40 TDP1 no CPT inconclusive, Gal4-VP16 FLuc inactive, IL1B secr inh inactive and RORg inh inactive.
`Cc1ccc(CN2CCC(c3cc(-c4ccc(Cl)cc4)n[nH]3)CC2)cc1` gave ELG1 repair inh inconclusive, DT40 TDP1 CPT 16µM, DT40 TDP1 no CPT 15µM, Gal4-VP16 FLuc inactive, IL1B secr inh -97 and RORg inh inactive.
For CCOC(=O)c1ccc(-c2c(-c3cc(OC)c(OC)c(OC)c3)noc2C)cc1F the results were ELG1 repair inh inconclusive, DT40 TDP1 CPT 1.6µM, DT40 TDP1 no CPT 1µM, Gal4-VP16 FLuc inactive, IL1B secr inh inactive and RORg inh inactive.
`COc1ccc(CCNC(=O)CCCCn2c(=O)c3ccccc3n(CC(=O)Nc3ccccc3C)c2=O)cc1OC` gave DT40 TDP1 CPT inactive and DT40 TDP1 no CPT inactive.
